# Measurements published in paper PMC11062922 (Nature Chemical Biology, 2023).
# Where two headings read alike, the source gives them in different places.
# What was measured:
# Parameters in all cases: species or system human, MV4-11 + K-562 + COLO205 + SK-N-BE2 + OVCAR-8
# [1] = tested on: ADRBK1; conditions: read-out: apparent Kd, n = 1
# [2] = tested on: AURKB; conditions: read-out: apparent Kd; compound concentrations: 100 nM and 1000 nM (sheet 'Samples'), CATDS: 4.53976270719329E-2; n = 1
# [3] = tested on: CDC42BPA; conditions: read-out: apparent Kd; compound concentrations: 100 nM and 1000 nM (sheet 'Samples'), CATDS: 4.6703340399090902E-2; n = 1
# [4] = tested on: CDC42BPB; conditions: read-out: apparent Kd; compound concentrations: 100 nM and 1000 nM (sheet 'Samples'), CATDS: 8.1718607262500007E-2; n = 1
# [5] = tested on: CDC42BPG; conditions: read-out: apparent Kd; compound concentrations: 100 nM and 1000 nM (sheet 'Samples'), CATDS: 0.122976821527932; n = 1
# [6] = tested on: MELK; conditions: read-out: apparent Kd; compound concentrations: 100 nM and 1000 nM (sheet 'Samples'), CATDS: 4.0337872556692203E-2; n = 1
# [7] = tested on: PKN1; conditions: read-out: apparent Kd; compound concentrations: 100 nM and 1000 nM (sheet 'Samples'), CATDS: 5.5828153237378199E-2; n = 1
# [8] = tested on: PRKACA; conditions: read-out: apparent Kd; compound concentrations: 100 nM and 1000 nM (sheet 'Samples'), CATDS: 0.15364930572584601; n = 1
# [9] = tested on: PRKACB; conditions: read-out: apparent Kd; compound concentrations: 100 nM and 1000 nM (sheet 'Samples'), CATDS: 8.6308392593060404E-2; n = 1
# [10] = tested on: PRKG1; conditions: read-out: apparent Kd; compound concentrations: 100 nM and 1000 nM (sheet 'Samples'), CATDS: 0.45709294819491503; n = 1
# [11] = tested on: PRKX;PRKY; conditions: read-out: apparent Kd; compound concentrations: 100 nM and 1000 nM (sheet 'Samples'), CATDS: 6.11631694313804E-2; n = 1
# [12] = tested on: ROCK1; conditions: read-out: apparent Kd; compound concentrations: 100 nM and 1000 nM (sheet 'Samples'), CATDS: 0.130780563846252; n = 1
# [13] = tested on: ROCK2; conditions: read-out: apparent Kd; compound concentrations: 100 nM and 1000 nM (sheet 'Samples'), CATDS: 0.120469396164387; n = 1
# [14] = tested on: RPS6KA5; conditions: read-out: apparent Kd; compound concentrations: 100 nM and 1000 nM (sheet 'Samples'), CATDS: 4.3322192000587102E-2; n = 1
# [15] = tested on: RPS6KB1; conditions: read-out: apparent Kd; compound concentrations: 100 nM and 1000 nM (sheet 'Samples'), CATDS: 4.8981649950923703E-2; n = 1
# [16] = tested on: AGPS; conditions: read-out: apparent Kd; compound concentrations:100 nM and 1000 nM (sheet 'Samples'); n = 1
# [17] = tested on: AKT1; conditions: read-out: apparent Kd; compound concentrations:100 nM and 1000 nM (sheet 'Samples'); n = 1
# [18] = tested on: AKT2; conditions: read-out: apparent Kd; compound concentrations:100 nM and 1000 nM (sheet 'Samples'); n = 1
# [19] = tested on: AKT3; conditions: read-out: apparent Kd; compound concentrations:100 nM and 1000 nM (sheet 'Samples'); n = 1
# [20] = tested on: CDK16; conditions: read-out: apparent Kd; compound concentrations:100 nM and 1000 nM (sheet 'Samples'); n = 1
# [21] = tested on: CDK17; conditions: read-out: apparent Kd; compound concentrations:100 nM and 1000 nM (sheet 'Samples'); n = 1
# [22] = tested on: T1, DJA1; conditions: read-out: apparent Kd; compound concentrations:100 nM and 1000 nM (sheet 'Samples'); n = 1
# T1 construct: gene DNAJA1
# [23] = tested on: FLT3; conditions: read-out: apparent Kd; compound concentrations:100 nM and 1000 nM (sheet 'Samples'); n = 1
# [24] = tested on: ILK; conditions: read-out: apparent Kd; compound concentrations:100 nM and 1000 nM (sheet 'Samples'); n = 1
# [25] = tested on: MAP2K1; conditions: read-out: apparent Kd; compound concentrations:100 nM and 1000 nM (sheet 'Samples'); n = 1
# [26] = tested on: MAP2K2; conditions: read-out: apparent Kd; compound concentrations:100 nM and 1000 nM (sheet 'Samples'); n = 1
# [27] = tested on: NNT; conditions: read-out: apparent Kd; compound concentrations:100 nM and 1000 nM (sheet 'Samples'); n = 1
# [28] = tested on: NQO1; conditions: read-out: apparent Kd; compound concentrations:100 nM and 1000 nM (sheet 'Samples'); n = 1
# [29] = tested on: PDGFRB; conditions: read-out: apparent Kd; compound concentrations:100 nM and 1000 nM (sheet 'Samples'); n = 1
# [30] = tested on: PIP4K2C; conditions: read-out: apparent Kd; compound concentrations:100 nM and 1000 nM (sheet 'Samples'); n = 1
# [31] = tested on: PRKAG1; conditions: read-out: apparent Kd; compound concentrations:100 nM and 1000 nM (sheet 'Samples'); n = 1
# [32] = tested on: PRKAG2; conditions: read-out: apparent Kd; compound concentrations:100 nM and 1000 nM (sheet 'Samples'); n = 1
# [33] = tested on: PYGL; conditions: read-out: apparent Kd; compound concentrations:100 nM and 1000 nM (sheet 'Samples'); n = 1
# [34] = tested on: RIOK2; conditions: read-out: apparent Kd; compound concentrations:100 nM and 1000 nM (sheet 'Samples'); n = 1
# [35] = tested on: STK26; conditions: read-out: apparent Kd; compound concentrations:100 nM and 1000 nM (sheet 'Samples'); n = 1
# [36] = tested on: VDAC3; conditions: read-out: apparent Kd; compound concentrations:100 nM and 1000 nM (sheet 'Samples'); n = 1
# [37] = tested on: CDK4; conditions: read-out: apparent Kd; compound concentrations:100 nM and 1000 nM (sheet 'Samples'); n = 1
# [38] = tested on: CDK6; conditions: read-out: apparent Kd; compound concentrations:100 nM and 1000 nM (sheet 'Samples'); n = 1
# [39] = tested on: MAPK14; conditions: read-out: apparent Kd; compound concentrations:100 nM and 1000 nM (sheet 'Samples'); n = 1
# [40] = tested on: MAPKAPK2; conditions: read-out: apparent Kd; compound concentrations:100 nM and 1000 nM (sheet 'Samples'); n = 1
# [41] = tested on: NQO2; conditions: read-out: apparent Kd; compound concentrations:100 nM and 1000 nM (sheet 'Samples'); n = 1
# [42] = tested on: PRKCZ; conditions: read-out: apparent Kd; compound concentrations:100 nM and 1000 nM (sheet 'Samples'); n = 1
# [43] = tested on: TP53RK; conditions: read-out: apparent Kd; compound concentrations:100 nM and 1000 nM (sheet 'Samples'); n = 1
# [44] = compound concentrations:100 nM and 1000 nM (sheet 'Samples')
smiles,measurement,setting,value
CCNCC(Cc1ccccc1)NC(=O)c1cc(Br)c(-c2ccnc3[nH]ccc23)s1.CCNCC(Cc1ccccc1)NC(=O)c1cc(Br)c(-c2ccnc3[nH]ccc23)s1.Cl.Cl (stereo not shown) [GSK1383280A],potency estimated from few doses,"[1]; compound concentrations: 100 nM and 1000 nM (sheet 'Samples'), CATDS: 4.4620595418211097E-2",971 nM
same,potency estimated from few doses,[2],888 nM
same,potency estimated from few doses,[3],771 nM
same,potency estimated from few doses,[4],103 nM
same,potency estimated from few doses,[5],38.1 nM
same,potency estimated from few doses,[6],1780 nM
same,potency estimated from few doses,[7],359 nM
same,potency estimated from few doses,[8],24.4 nM
same,potency estimated from few doses,[9],88.6 nM
same,potency estimated from few doses,[10],4.21 nM
same,potency estimated from few doses,[11],256 nM
same,potency estimated from few doses,[12],33.5 nM
same,potency estimated from few doses,[13],39.8 nM
same,potency estimated from few doses,[14],1140 nM
same,potency estimated from few doses,[15],617 nM
NS(=O)(=O)c1ccc(Nc2ncc(-c3ccccc3)o2)cc1 [GW572399X],potency estimated from few doses,[1]; [44],1910 nM
same,potency estimated from few doses,[16],2050 nM
same,potency estimated from few doses,[17],1960 nM
same,potency estimated from few doses,[18],1970 nM
same,potency estimated from few doses,[19],1560 nM
same,potency estimated from few doses,[20],1760 nM
same,potency estimated from few doses,[21],2100 nM
same,potency estimated from few doses,[22],1310 nM
same,potency estimated from few doses,[23],164 nM
same,potency estimated from few doses,[24],1870 nM
same,potency estimated from few doses,[25],1420 nM
same,potency estimated from few doses,[26],1740 nM
same,potency estimated from few doses,[27],1770 nM
same,potency estimated from few doses,[28],1900 nM
same,potency estimated from few doses,[29],1480 nM
same,potency estimated from few doses,[30],2290 nM
same,potency estimated from few doses,[31],1790 nM
same,potency estimated from few doses,[32],1380 nM
same,potency estimated from few doses,[33],1900 nM
same,potency estimated from few doses,[34],2160 nM
same,potency estimated from few doses,[35],1400 nM
same,potency estimated from few doses,[36],1580 nM
Cc1ccccc1-c1cc(-c2c[nH]nc2-c2ccccn2)ccn1 [GW680061X],potency estimated from few doses,[1]; [44],2140 nM
same,potency estimated from few doses,[37],1890 nM
same,potency estimated from few doses,[38],1960 nM
same,potency estimated from few doses,[26],2250 nM
same,potency estimated from few doses,[39],993 nM
same,potency estimated from few doses,[40],470 nM
same,potency estimated from few doses,[41],1210 nM
same,potency estimated from few doses,[42],2260 nM
same,potency estimated from few doses,[43],2160 nM
